We go through 12 molecules from PubChem BioAssay.

The structures appear in SMILES notation. Active and inactive are the calls of the source.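 How the source made its calls, unless noted: active means inhibition at or above 50% at 10 µM; inactive means inhibition below 50%.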

Assay [1] is described as follows: inhibitors of TNFa-induced NFkB p65 translocation, primary screen, imaging, HUVEC, MLSMR starter and 10KST1 sets (AID 438;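 active means inhibition above 20% together with a positive visual image hit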;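 further: compound added about 3h40 before a 20 min TNFalpha stimulation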;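 on inhibition: signal is the nuclear over cytoplasmic p65 intensity ratio per well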). Conditions: HUVEC TNFa-induced p65 nuclear translocation; cell count: measured here: nuclei count (cytotoxicity indicator), at 2.08 µM; inhibition: at 2 µM, stronger effect = higher value, 0% TNFa-plus-vehicle, 100% no-TNFa wells.
Assay [2] can be described thus: inhibitors of mutant huntingtin aggregation, primary screen, imaging, exon1htt(103Q)mCFP cells, high-content imaging (AID 483;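 active means visual image review flags a hit and inhibition of aggregation exceeds 20%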;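 further: compound exposure lasted 3 days before fixation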;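 on nuclei count: percent of the per-plate median nuclei count of sample wells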). As to conditions: exon1htt(103Q)mCFP cell line, aggregate imaging, at 2 µM; inhibition of aggregation: stronger effect = higher value; nuclei count: measured here: cell count, toxicity.
A short description of assay [3]: inhibitors of E-selectin induction by TNFa, primary screen, imaging, HUVEC, immunofluorescence, MLSMR starter and 10KST1 sets (AID 487;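 active means visually confirmed hit in the image check and inhibition above 20%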;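 on inhibition: signal is fraction of cell area covered by stained E-selectin grains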;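 on nuclei count: 100% = median nuclei count of all wells on the same plate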). As to conditions: HUVEC TNFalpha-induced E-selectin immunofluorescence imaging, at 2 µM; inhibition: stronger effect = higher value; nuclei count: measured here: cell number, toxicity.
In assay [4] the target is Voltage-gated potassium channel subunit beta-2 (Rattus norvegicus) (UniProt P62483). The assay is described as follows: KvBeta enzyme negative modulators, primary screen, biochemical, NADPH fluorescence (AID 622;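 active means fluorescence slope higher than the sample average by over 3 SD, cut at about -0.22 in these data, passing the limit was not always enough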;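 further: slope of raw intensity against log time taken from 70 to 1610 s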). As to conditions: recombinant KvBeta, 4-cyanobenzaldehyde reduction, at 10 µM, stronger effect = higher value.
Voltage-gated potassium channel subunit beta-2 (Rattus norvegicus), sequence (P62483 whole entry, looked up): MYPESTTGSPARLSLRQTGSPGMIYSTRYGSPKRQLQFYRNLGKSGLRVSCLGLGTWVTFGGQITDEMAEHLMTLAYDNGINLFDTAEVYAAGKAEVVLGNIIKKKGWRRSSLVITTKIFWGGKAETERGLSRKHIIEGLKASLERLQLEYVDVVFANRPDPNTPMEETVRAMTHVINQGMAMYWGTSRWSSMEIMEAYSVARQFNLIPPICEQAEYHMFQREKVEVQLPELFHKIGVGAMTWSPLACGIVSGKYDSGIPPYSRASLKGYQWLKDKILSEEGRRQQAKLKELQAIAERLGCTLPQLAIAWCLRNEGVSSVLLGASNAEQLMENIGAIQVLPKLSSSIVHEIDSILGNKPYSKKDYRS
The target is the same in assay [5]. Put plainly: KvBeta positive modulators, primary screen, biochemical, NADPH fluorescence (AID 623;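 active means NADPH fluorescence slope more negative than the mean of all samples by about 3 SD, 99.7% confidence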;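 further: fluorescence intensity change per second fitted from 20 to 320 s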). As to conditions: Recombinant KvBeta, NADPH fluorescence decrease slope, 10 min; at 10 µM; stronger effect = lower value.
Assay [6] deals with Alpha-2C adrenergic receptor (Homo sapiens) (UniProt P18825). The assay is described as follows: modulators of alpha2C/GIRK thallium flux, primary screen, cell-based, HEK293 alpha2C/GIRK1/2 (AID 624;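 active means fluorescence slope after compound addition differing from the mean of all screened samples at 99.7% confidence, in either direction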;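 further: slope of fluorescence ratio to pre-addition baseline per second over 15 to 24 s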). As to conditions: thallium flux BTC fluorescence, at 10 µM, actives lie on both sides.
Alpha-2C adrenergic receptor (Homo sapiens), sequence (P18825 whole entry, looked up): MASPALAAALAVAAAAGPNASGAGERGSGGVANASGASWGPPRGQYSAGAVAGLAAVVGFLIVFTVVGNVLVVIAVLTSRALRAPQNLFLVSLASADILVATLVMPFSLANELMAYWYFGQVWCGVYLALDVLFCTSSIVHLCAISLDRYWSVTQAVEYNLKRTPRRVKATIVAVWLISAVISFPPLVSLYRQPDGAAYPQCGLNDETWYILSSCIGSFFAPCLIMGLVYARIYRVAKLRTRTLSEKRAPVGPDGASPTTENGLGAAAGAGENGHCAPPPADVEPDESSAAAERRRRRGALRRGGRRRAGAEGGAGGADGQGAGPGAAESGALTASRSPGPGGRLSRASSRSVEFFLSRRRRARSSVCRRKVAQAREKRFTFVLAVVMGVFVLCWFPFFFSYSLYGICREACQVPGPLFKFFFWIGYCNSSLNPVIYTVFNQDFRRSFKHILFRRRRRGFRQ
Assay [7] in a line: inhibitors of Sendai virus-induced IRF3 signaling, primary screen, TLR/RLR signaling modifier project, cell-based, Sendai virus stimulus, luciferase, 10K MLSCN set (AID 602276).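 Further: firefly luciferase from ISG56 promoter only with Renilla not read in this screen; 0% = Sendai virus plus DMSO and 100% = medium plus DMSO without virus.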 As to conditions: HEK293 RL24 IRF3 luciferase reporter, at 10 µM, stronger effect = higher value.
The nature of assay [8]: inhibitors of poly I:C-induced TLR3 signaling, primary screen, cell-based, poly I:C stimulus, luciferase, 10K MLSCN set (AID 602277;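 active means inhibition of the reporter signal at or above 50%; inactive means inhibition below 50%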). Conditions: HEK293-TLR3 RL24 IRF3 luciferase reporter, at 10 µM, stronger effect = higher value.

Take `Cc1cc(C)n(CCc2nc(-c3cccs3)cs2)n1`: in assay [1], the cell count is 587. For the same molecule, the inhibition in assay [1] is -10.1% (inactive); in assay [3] it was -52.1% (inactive); in assay [7] it was -6.14% (inactive); in assay [8], -42.1% (inactive). In addition, the inhibition of aggregation in assay [2] is -5.8% (inactive). In addition, the nuclei count in assay [2] was 98.6%; in assay [3], 112%. Moreover, the fluorescence slope in assay [4] was -0.603 (inactive). Further, in assay [5], the NADPH fluorescence slope is -5.2e-07 (inactive). Further, in assay [6], the slope was 0.00641 (inactive).
Consider `N#CCCn1ccc(NC(=O)c2ccc(Cl)cc2)n1`, for which, in assay [1], the cell count was found to be 444. Further, the inhibition is -6.3% (inactive) in assay [1], -23% (inactive) in assay [3], -18.1% (inactive) in assay [7] and -11.6% (inactive) in assay [8]. For the same molecule, the inhibition of aggregation in assay [2] is 13.4% (inactive). Also, the nuclei count in assay [2] was determined as 100%; in assay [3], 131%. Further, in assay [4], the fluorescence slope is -0.477 (inactive). Moreover, the NADPH fluorescence slope in assay [5] was -6.3e-05 (inactive). Also, the slope in assay [6] is 0.00607 (inactive).
Regarding `Cc1ccc(S(=O)(=O)NCC(=O)N(CC(=O)NCc2ccccc2)CC2CCCO2)cc1` (configuration not stated), the cell count in assay [1] was found to be 341. Moreover, the inhibition was -16.5% (inactive) in assay [1], -31.2% (inactive) in assay [3], 12.2% (inactive) in assay [7] and 15.3% (inactive) in assay [8]. For the same molecule, in assay [2], the inhibition of aggregation was 14.8% (inactive). Moreover, the figures for the nuclei count in assay [2] and in assay [3] were 107% and 170%, respectively. Moreover, the fluorescence slope in assay [4] was -0.599 (inactive). The NADPH fluorescence slope in assay [5] was 1.2e-05 (inactive). For the same molecule, the slope in assay [6] is 0.00602 (inactive).
In the case of `COc1ccc(CN(C2CCCC2)S(=O)(=O)c2ccc(-n3cnnn3)cc2)cc1OC`, in assay [1], the cell count is 527. Besides, the inhibition in assay [1] was -5.8% (inactive); in assay [3], -39.4% (inactive); in assay [7], 15.1% (inactive); in assay [8], 18.9% (inactive). The inhibition of aggregation in assay [2] is -15% (inactive). For the same molecule, the nuclei count in assay [2] turned out to be 115%; in assay [3] it was 124%. The fluorescence slope in assay [4] was -0.57 (inactive). Also, in assay [5], the NADPH fluorescence slope is -1.6e-05 (inactive). Moreover, the slope in assay [6] is 0.00406 (inactive).
For the molecule `COc1cccc(NC(=O)N2CCN(c3cccc(C)c3C)CC2)c1`, in assay [1], the cell count was 647. In addition, the inhibition was -5.2% (inactive) in assay [1], -139% (inactive) in assay [3], -24.5% (inactive) in assay [7] and -55.2% (inactive) in assay [8]. Also, the inhibition of aggregation in assay [2] was -12.7% (inactive). Besides, the nuclei count turned out to be 75.8% in assay [2] and 93.3% in assay [3]. In addition, in assay [4], the fluorescence slope is -0.455 (inactive). Besides, the NADPH fluorescence slope in assay [5] is -4.9e-05 (inactive). Also, the slope in assay [6] is 0.00389 (inactive).
For `CCCS(=O)(=O)N1CCN(C(=O)c2cccs2)CC1`, the cell count in assay [1] was 559. Besides, the inhibition was 7.2% (inactive) in assay [1], -58.9% (inactive) in assay [3], 13.1% (inactive) in assay [7] and 3.31% (inactive) in assay [8]. For the same molecule, the inhibition of aggregation in assay [2] was 5.4% (inactive). In addition, the results for the nuclei count in assay [2] and in assay [3] were 91% and 102%, respectively. Further, the fluorescence slope in assay [4] is -0.622 (inactive). Besides, the NADPH fluorescence slope in assay [5] was -3.8e-05 (inactive). The slope in assay [6] is 0.00496 (inactive).
Take `CSc1ccc(S(=O)(=O)Nc2cccc(F)c2)cc1`: in assay [1], the cell count was 342. In addition, the inhibition in assay [1] is 1% (inactive); in assay [3], -34.7% (inactive); in assay [7], 15.7% (inactive); in assay [8], 26.6% (inactive). Also, the inhibition of aggregation in assay [2] is -4.6% (inactive). The figures for the nuclei count in assay [2] and in assay [3] were 82.9% and 96.9%, respectively. Moreover, the fluorescence slope in assay [4] is -0.408 (inactive). Moreover, the NADPH fluorescence slope in assay [5] is -5.1e-05 (inactive). In addition, the slope in assay [6] was 0.00352 (inactive).
On to `COc1ccccc1-c1nc2n(n1)C(c1ccc(Cl)cc1)C(C(N)=O)=C(C)N2` (configuration not stated), for which, in assay [1], the cell count was determined as 313. In addition, the inhibition was 1.8% (inactive) in assay [1], -37.7% (inactive) in assay [3], 11.9% (inactive) in assay [7] and 36.9% (inactive) in assay [8]. The inhibition of aggregation in assay [2] is 4.3% (inactive). Also, the nuclei count in assay [2] was found to be 101%; in assay [3] it was 84.9%. Besides, the fluorescence slope in assay [4] is -0.464 (inactive). Moreover, the NADPH fluorescence slope in assay [5] is 1.5e-05 (inactive). Moreover, the slope in assay [6] was 0.00608 (inactive).
Take `CCC(CC)C(=O)NCCc1cc2ccc(C)cc2[nH]c1=O`: in assay [1], the cell count came out at 643. For the same molecule, the inhibition in assay [1] was 0.5% (inactive); in assay [3], -15.4% (inactive); in assay [7], 14.3% (inactive); in assay [8], 26.1% (inactive). Besides, the inhibition of aggregation in assay [2] is 3% (inactive). Besides, the nuclei count in assay [2] was determined as 117%; in assay [3], 111%. In addition, the fluorescence slope in assay [4] is -0.556 (inactive). For the same molecule, the NADPH fluorescence slope in assay [5] was -3.5e-05 (inactive). Further, in assay [6], the slope was 0.00557 (inactive).
As for `O=C(CSc1nnc(Cn2c(=O)sc3ccccc32)n1-c1ccccc1)NCC1CCCO1` (configuration not stated), in assay [1], the cell count is 525. In addition, the inhibition in assay [1] was -6.2% (inactive); in assay [3], -19.9% (inactive); in assay [7], 12% (inactive); in assay [8], 37.7% (inactive). Moreover, the inhibition of aggregation in assay [2] is 1.1% (inactive). The figures for the nuclei count in assay [2] and in assay [3] were 106% and 116%, respectively. Further, the fluorescence slope in assay [4] was -0.583 (inactive). Further, in assay [5], the NADPH fluorescence slope was -2.3e-05 (inactive). Further, in assay [6], the slope was 0.00648 (inactive).
Turning to `O=C(Nc1ncc2c(n1)CC(c1ccccc1)CC2=O)c1ccco1` (configuration not stated), the cell count in assay [1] came to 572. Moreover, the inhibition in assay [1] is -8.6% (inactive); in assay [3], -3.8% (inactive); in assay [7], 9.1% (inactive); in assay [8], 9.67% (inactive). Further, the inhibition of aggregation in assay [2] was -5.3% (inactive). The nuclei count is 99.5% in assay [2] and 86% in assay [3]. The fluorescence slope in assay [4] is -0.534 (inactive). In addition, the NADPH fluorescence slope in assay [5] was -5.7e-06 (inactive). In addition, in assay [6], the slope was 0.00546 (inactive).
As to `COc1ccc(-c2noc(CCN3C(=O)c4ccccc4C3=O)n2)cc1OC`, the cell count in assay [1] turned out to be 555. Moreover, the inhibition was 7.6% (inactive) in assay [1], 28.6% (inactive) in assay [3], -0.74% (inactive) in assay [7] and 26.4% (inactive) in assay [8]. Moreover, the inhibition of aggregation in assay [2] is -3.7% (inactive). The nuclei count was determined as 108% in assay [2] and 104% in assay [3]. The fluorescence slope in assay [4] was -0.497 (inactive). In assay [5], the NADPH fluorescence slope was -2.8e-05 (inactive). Further, the slope in assay [6] was 0.00665 (inactive).
